Screening data (PubChem)
PLK1 PBD inh: inhibitors of human PLK1 polo-box domain binding; P53350; Plk1 PBD binding of FITC phosphopeptide, fluorescence polarization; hit rate 2.8% among 360,000; Potency, µM, for inactives: max response, negative = inhibition, hits mostly inhibitors; note: potency is the fitted concentration of half-maximal effect; series mostly up to about 57 µM; nearly all actives have a fitted effect of over 65% in size
USP2a inh: blocks human ubiquitin-specific protease USP2a; O75604; USP2 core, Ub-CHOP2 coupled fluorogenic reporter, 485/531; Potency, µM (top dose mostly 38.3 µM), inactives show at the top dose activity change, negative = inhibition, hits mostly inhibitors; hit rate 0.01% among 330,000; AID 463254;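 note: potency is the fitted concentration of half-maximal effect; plate controls were DMSO wells for no effect and full inhibition by NEM control for full effect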
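Deubiquitinase activity read as fluorescence (485/531 nm) after Ub-CHOP2 cleavage activates the enterokinase reporter on its substrate; USP2 core 10nM, Ub-CHOP2 and substrate 25nM each, 30min compound preincubation then 60min RT; data normalized to NEM, curves fitted.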
VDR inhibitor: inhibitors of human vitamin D receptor; VDR-SRC2-3 peptide fluorescence polarization, 2 h; Potency, µM, for the others: max response, negative = inhibition, most hits filed as inhibitors; hit rate 0.93% among 400,000; AID 504847; note: potency is the fitted concentration of half-maximal effect
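FP read-out; VDR + SRC2-3 coactivator peptide; 23 nl compound by pintool; 2 h RT incubation; reagents held at 4 deg C, protected from light.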
FBPA coupling cs: counter-screen for Giardia aldolase inhibitors: coupling enzyme system; coupling enzyme system counterscreen, AmpLite Red fluorescence; hit rate 0.67% among 290,000; activity change, negative = inhibition, % at 58.2 µM, hits read low; in the data active = activity change below about -30%
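First, compound is pin-transferred into glyceraldehyde-3-phosphate coupling-enzyme reagent at 57.5 uM final and held 10 min at RT. Next, substrate, coupling system and AmpLite Red are added. After 20 min RT, fluorescence (525/598 nm) is read.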
GALK inh: galactokinase (human) inhibition. P51570. Purified GALK, Kinase-Glo residual ATP luminescence. Potency, µM (top dose mostly 57.5 µM), without a hit: at the top dose activity change, negative = inhibition, hits mostly inhibitors. hit rate 0.007% among 270,000. AID 1868; note: potency is the fitted concentration of half-maximal effect
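Human GALK (5 nM) with 35 uM ATP and 100 uM galactose in 20 mM HEPES pH 8.0, 5 mM MgCl2, 60 mM NaCl, 1 mM DTT, 0.01% BSA. After 1 h at room temperature, leftover ATP was read by Kinase-Glo Plus luminescence.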
USP1-UAF1 inh: inhibitors of human USP1/UAF1 deubiquitinase. O94782. recombinant USP1/UAF1, Ub-Rhodamine cleavage fluorescence. Potency, µM (highest dose often 57.1 µM), without a hit: at the top dose activity change, negative = inhibition, hits mostly inhibitors. hit rate 0.23% among 390,000; note: potency is the fitted concentration of half-maximal effect; nearly all actives have a fitted effect of over 60% in size
Target sequence (O94782 whole entry, looked up): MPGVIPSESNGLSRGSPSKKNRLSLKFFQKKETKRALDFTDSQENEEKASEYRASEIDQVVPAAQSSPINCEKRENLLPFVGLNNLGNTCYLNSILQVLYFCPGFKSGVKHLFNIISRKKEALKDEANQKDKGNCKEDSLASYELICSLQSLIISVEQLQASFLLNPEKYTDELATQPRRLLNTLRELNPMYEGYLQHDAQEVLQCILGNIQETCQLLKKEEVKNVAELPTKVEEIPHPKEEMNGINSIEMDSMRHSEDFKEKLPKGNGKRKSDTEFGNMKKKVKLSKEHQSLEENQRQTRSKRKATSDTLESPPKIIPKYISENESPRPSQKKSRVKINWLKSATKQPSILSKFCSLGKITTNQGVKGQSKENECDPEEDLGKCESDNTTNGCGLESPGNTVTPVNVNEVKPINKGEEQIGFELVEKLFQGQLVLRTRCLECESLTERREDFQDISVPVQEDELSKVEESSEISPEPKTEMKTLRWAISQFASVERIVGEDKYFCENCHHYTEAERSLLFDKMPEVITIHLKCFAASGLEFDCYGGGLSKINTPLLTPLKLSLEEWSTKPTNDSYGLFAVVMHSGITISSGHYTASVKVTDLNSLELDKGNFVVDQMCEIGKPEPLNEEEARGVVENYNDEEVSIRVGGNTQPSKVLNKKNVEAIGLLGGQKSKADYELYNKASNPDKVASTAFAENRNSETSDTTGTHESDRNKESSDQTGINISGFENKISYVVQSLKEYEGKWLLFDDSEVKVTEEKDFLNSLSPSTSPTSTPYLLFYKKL
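High-throughput fluorogenic screen: 1nM USP1/UAF1 complex, Ub-Rho substrate 150nM final, 50mM HEPES pH 7.8 with 0.5mM EDTA, 0.1 mg/ml BSA, 1mM TCEP and 0.01% Tween-20.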
TbPYK confirm: confirmation of Trypanosoma brucei pyruvate kinase inhibitors; shares compounds with PLK1 PBD inh; recombinant TbPYK, Kinase-Glo ATP luminescence; Potency, µM (titrated, usually from 76.9 µM), for inactives: top-dose activity change, negative = inhibition, actives largely listed as inhibitors; hit rate 67% among 890; note: potency is the fitted concentration of half-maximal effect; nearly all actives have a fitted effect of over 70% in size
TbPYK ADP-Glo: orthogonal confirmation of Trypanosoma brucei pyruvate kinase inhibitors | shares compounds with PLK1 PBD inh | recombinant TbPYK, ADP-Glo luminescence, 60 min | Potency, µM (series often up to 76.9 µM), for inactives: top-dose activity change, negative = inhibition, actives largely listed as inhibitors | hit rate 62% among 890 | AID 720584; note: potency is the fitted concentration of half-maximal effect; nearly all actives have a fitted effect of over 75% in size
Numbers without * were called inactive; ? = inconclusive; · = no result shown. Only some compounds are listed: those with a hit (about 3.2% of all), similar ones and a draw of the others. Unless noted, calls come from the whole dose curve; as a rule, active = well fitted curve in the direction sought with a large enough effect; inconclusive = small, poorly fitted or top-dose-only effect, or another doubt; inactive = no such curve, though single readings can be large; an effect the other way counts as inactive or inconclusive. Unless noted, % is set by controls: 0 for no effect and ±100 for the full control effect.

SMILES | PLK1 PBD inh | USP2a inh | VDR inhibitor | FBPA coupling cs | GALK inh | USP1-UAF1 inh | TbPYK confirm | TbPYK ADP-Glo
O=[N+]([O-])c1ccc2c(c1)-c1ccccc1C2O (stereo unspecified) | 8.4µM* | · | · | · | · | -24% | ? | 35µM*
Cc1nc(SCC(=O)c2cccc([N+](=O)[O-])c2)n[nH]1 | ? | -1% | 25µM* | 4 | -2% | -20% | ? | ?
Cc1ccc(N2CSC3=C(C#N)C(c4cccs4)CC(=O)N3C2)cc1 (stereo unspecified) | 15µM* | 4% | 79µM* | -28 | 2% | -23% | 2.5µM* | 1.6µM*
CCOC(=O)c1sc(N/N=C/c2ccccc2)nc1C | 8.4µM* | -2% | 45µM* | -5 | -8% | -25% | 14µM* | 28µM*
COc1ccc(S(=O)(=O)N2CCN(CC(=O)c3ccc(O)c(O)c3)CC2)cc1 | -11% | 1% | 2% | · | -8% | -7% | ? | ?
O=C(CSc1cc([N+](=O)[O-])cc(S(=O)(=O)Cc2ccccc2)c1)NC1CC1 | ? | -1% | -17% | 0 | 2% | 9% | ? | 25µM*
O=C(CSc1ccc2ccccc2c1)NCCc1ccc(O)c(O)c1 | -13% | -1% | -7% | -10 | 1% | -16% | 7.1µM* | 16µM*
CCCCN(CCCC)C(=O)c1sc2nc(N3CCOCC3)c3c(c2c1N)CCCC3 | 30µM* | 1% | ? | -3 | -2% | -9% | 1.6µM* | 3.2µM*
CC1(C)CC(O)C(C)(C)N1O (stereo unspecified) | -14% | -3% | -5% | 0 | 0% | -7% | · | ·
O=C1C=CC(=O)N1c1cccc(-c2ccccc2)c1 | 2.7µM* | 0% | 45µM* | 5 | -2% | -14% | 4µM* | 7.9µM*
CN(CCc1ccccn1)C1CC(=O)N(c2ccc(Cl)cc2)C1=O (stereo unspecified) | -11% | -2% | 1% | 5 | 1% | -8% | · | ·
Cc1nonc1C(=O)N/N=C/c1ccc(O)cc1O | -6% | 3% | 9% | -4 | 3% | -10% | 28µM* | -1%
COc1ccc(S(=O)(=O)N2CCCC(C(=O)Nc3cccnc3)C2)cc1Cl (stereo unspecified) | 2.7µM* | -1% | -17% | -6 | -4% | -6% | -4% | -11%
CCOc1ccc(/C=C2\CCC(C3CCCC3)C2=O)cc1 (stereo unspecified) | -1% | -1% | 2% | 1 | · | -5% | · | ·
O=C(CCCCn1c(=S)[nH]c2ccsc2c1=O)NCc1ccc2c(c1)OCO2 | -27% | 3% | -15% | 3 | 0% | -12% | 0.35µM* | 1.1µM*
COCCN(Cc1cc2cccc(C)c2n2nnnc12)C(=O)C(F)(F)F | -5% | -5% | -16% | 1 | -1% | -4% | 3% | -8%
COc1c(Cl)cc(Cl)cc1C(=O)Nc1ccccc1N1CCN(C(C)=O)CC1 | -6% | · | 3% | · | · | -20% | · | ·
O=c1cc(O)n(-c2ccccc2)c(=S)[nH]1 | 3.4µM* | 3% | -22% | 2 | -3% | -8% | ? | -21%
O=C(COC(=O)CCCSc1nc2ccccc2[nH]1)NC(=O)NC1CCCC1 | -10% | -6% | -5% | 1 | 3% | -21% | · | ·
C=CCOc1ccc(/C=C/C(=O)OCC(=O)N2CCN(S(=O)(=O)c3ccc(C)cc3C)CC2)cc1 | -5% | · | -9% | · | · | -25% | · | ·
Cc1ccc(C(=O)c2ccccc2C(=O)OCC(=O)N2C(C)CCCC2C)cc1 (stereo unspecified) | -1% | 1% | 51% | · | · | -13% | · | ·
O=C(c1ccccc1NS(=O)(=O)c1ccc(F)cc1)N1CCCCC1 | -1% | 1% | 6% | 0 | 6% | -7% | · | ·
Cc1nc(SCc2ccc(O)c([N+](=O)[O-])c2)c([N+](=O)[O-])[nH]1 | -30% | -3% | ? | 10 | · | -5% | ? | 13µM*
O=C(NC1=NCCS1)c1sc2ccccc2c1Cl | 0% | 1% | 13% | -8 | 0% | -5% | · | ·
COCCn1c(C)cc(C(=O)COC(=O)c2ccc3ncsc3c2)c1C | 2.4µM* | 2% | -11% | 1 | 0% | -16% | -1% | 0%
SMILES | PLK1 PBD inh | USP2a inh | VDR inhibitor | FBPA coupling cs | GALK inh | USP1-UAF1 inh | TbPYK confirm | TbPYK ADP-Glo
O=C(O)C1OC(Oc2cc3oc(-c4ccccc4)cc(=O)c3c(O)c2O)C(O)C(O)C1O (stereo unspecified) | 3% | 0% | -9% | -13 | · | ? | 2.8µM* | 2.8µM*
N#CCCN1CCN(C(CNS(=O)(=O)c2ccc(Cl)cc2)c2ccccc2)CC1 (stereo unspecified) | -5% | 0% | -3% | 2 | 4% | -8% | · | ·
CC1(C)CC(=O)C(C(C2=C(O)CC(C)(C)CC2=O)c2ccco2)C(=O)C1 (stereo unspecified) | 5.3µM* | 0% | ? | · | -3% | -11% | 13µM* | ?
CCN(CC)S(=O)(=O)c1ccc(O)c(NC(=O)CN2CCc3ccccc3C2)c1 | -1% | 10% | -15% | 4 | 2% | -20% | · | ·
NC(=O)c1ccc(N2CCN(c3ccc(O)cc3)CC2)c([N+](=O)[O-])c1 | -5% | 2% | -11% | -9 | 6% | -2% | 14µM* | ?
O=C(NNS(=O)(=O)c1ccccc1)c1cccnc1 | -17% | 6% | -10% | 3 | -3% | -18% | · | ·
Cc1nc(NC(=O)c2ccco2)sc1C(=O)O | -5% | -7% | 0% | -1 | 27% | -13% | 20µM* | -10%
CC(=O)N1c2ccc(S(=O)(=O)NCCC(=O)Nc3ccc(Cl)cc3)cc2CC1C (stereo unspecified) | 1% | · | · | · | · | 0% | · | ·
S=C(NCc1ccccc1)NNc1nc2ccccc2[nH]1 | 17µM* | -1% | 25µM* | -9 | 2% | -13% | ? | 18µM*
CCCCCCCCSC1=CC(=O)C(OC)=C(OC)C1=O | 2.4µM* | · | · | · | · | -24% | 2.8µM* | 4µM*
CC(=O)Oc1ccc(N2C(=O)C3C4C=CC(CO)(O4)C3C2=O)cc1 (stereo unspecified) | 27µM* | -6% | 45µM* | -2 | 2% | -20% | -48% | ?
O=c1[nH]c(=O)n(C2CC(O)C(CO)O2)cc1Br (stereo unspecified) | -1% | · | 6% | · | · | -8% | 13µM* | 28µM*
CS(=O)(=O)Oc1ccc2c(c1)O/C(=C\C=C\c1ccccc1)C2=O | 2% | ? | -18% | 4 | -5% | -19% | · | ·
Cc1cc(C)c([N+](=O)[O-])cc1NCC(=O)N1CCN(c2ccccc2)CC1 | 1% | 0% | -3% | -2 | 14% | -18% | · | ·
